Screening data from PubChem BioAssay.
Only some compounds are listed: those with a hit (about 10% of all), similar ones and a draw of the others.
L3MBTL1 block = qHTS Assay for the Inhibitors of L3MBTL1; Lethal(3)malignant brain tumor-like protein 1 (Homo sapiens), Q9Y468; AlphaScreen L3MBTL1–H3K9me1 peptide binding; Potency, µM (titrated, usually from 57.1 µM), without a hit: at the highest dose activity, negative = inhibition, usual class: inhibitors; 230,000 tested, 0.66% active; also: % is scaled to controls: 0 for no effect and ±100 for the full control effect; nearly all actives have a fitted effect of over 60% in size
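L3MBTL1 (50 nM) pre-complexed 30 min with biotinylated H3(1-15)K9me1 peptide (75 nM), then compounds added for 30 min at room temperature; AlphaScreen streptavidin donor/nickel chelate acceptor beads (10 ug/mL final) read after 30 min dark incubation.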
HP1b chromo inh = HTS for Inhibitors of HP1-beta Chromodomain Interactions with Methylated Histone Tails | Chromobox protein homolog 1 (Homo sapiens), P83916 | AlphaScreen HP1-beta / biotin-H3K9me3 peptide binding | Potency, µM (top dose mostly 114 µM), for the others: at the top dose activity change, negative = inhibition, actives largely listed as inhibitors | 390,000 tested, 0.56% active | AID 540317, 2011; also: nearly all actives have a fitted effect of over 70% in size
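Compound inhibition of the preformed complex between 50 nM HP1-beta and 50 nM biotinylated H3K9me3 peptide was read by AlphaScreen. Buffer was PBS pH 7.4 with 0.01% Tween-20. Incubations ran 30 min at room temperature, with 10 ug/mL donor/acceptor beads.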
GLS inh = qHTS for Inhibitors of Glutaminase (GLS) | Glutaminase kidney isoform, mitochondrial (Homo sapiens), O94925 | GLS enzymatic activity, qHTS titration | Potency, µM (highest dose often 45.5 µM), for inactives: at the top dose activity change, negative = inhibition, hits mostly inhibitors | 410,000 tested, 0.21% active | AID 624170, 2012; also: % is scaled to controls: 0 for no effect and ±100 for the full control effect
Target sequence (O94925 whole entry, looked up, canonical isoform): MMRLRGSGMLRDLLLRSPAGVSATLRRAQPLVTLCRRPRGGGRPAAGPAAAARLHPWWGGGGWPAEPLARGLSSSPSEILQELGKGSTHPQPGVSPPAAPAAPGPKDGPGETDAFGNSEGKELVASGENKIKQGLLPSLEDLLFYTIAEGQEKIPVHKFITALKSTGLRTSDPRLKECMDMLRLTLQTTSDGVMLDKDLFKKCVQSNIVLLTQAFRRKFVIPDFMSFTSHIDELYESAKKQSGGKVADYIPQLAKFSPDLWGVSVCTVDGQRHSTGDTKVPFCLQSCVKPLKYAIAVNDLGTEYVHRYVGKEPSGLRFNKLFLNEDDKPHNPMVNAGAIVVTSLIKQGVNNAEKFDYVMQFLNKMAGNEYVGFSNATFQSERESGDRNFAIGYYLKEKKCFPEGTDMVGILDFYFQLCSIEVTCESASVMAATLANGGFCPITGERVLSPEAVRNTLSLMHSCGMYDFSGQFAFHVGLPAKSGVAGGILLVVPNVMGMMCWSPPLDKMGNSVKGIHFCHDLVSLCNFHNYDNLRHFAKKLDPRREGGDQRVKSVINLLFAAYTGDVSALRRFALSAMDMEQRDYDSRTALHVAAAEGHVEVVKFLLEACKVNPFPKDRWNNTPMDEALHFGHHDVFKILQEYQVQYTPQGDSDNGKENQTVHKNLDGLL
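hKGA in 45 mM KH2PO4 pH 8.2, 0.02% Tween-20 with pin-transferred compounds; 1 mM L-glutamine (stock) plus glutamate oxidase/HRP/Amplex Red coupling added. Fluorescence read initially and after 30 min at RT.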
G9a block = qHTS Assay for Inhibitors of Histone Lysine Methyltransferase G9a. AID 504332, 2011. Histone-lysine N-methyltransferase EHMT2 (Homo sapiens), Q96KQ7. Potency, µM (doses to about 102 µM), for inactives: top-dose activity, negative = inhibition, usual class: inhibitors. 350,000 tested, 8.8% active. G9a H3K9 monomethylation, AlphaScreen, 2 h; also: % is scaled to controls: 0 for no effect and ±100 for the full control effect; nearly all actives have a fitted effect of over 75% in size
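AlphaScreen read-out: biotin-H3K9 peptide (500 nM) methylation by 20 nM enzyme with 20 uM SAM, 2 h at room temperature after 15 min compound preincubation; anti-monomethyl H3K9 antibody plus donor/acceptor beads, 10 min dark.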
JMJD2A Tudor = qHTS Assay for Inhibitors of JMJD2A-Tudor Domain | 390,000 tested, 4.4% active | AlphaScreen JMJD2A-Tudor / H3K4me3 peptide binding | Lysine-specific demethylase 4A (Homo sapiens), O75164 | Potency, µM (titrated, usually from 114 µM), without a hit: at the top dose activity change, negative = inhibition, actives largely listed as inhibitors; also: % is scaled to controls: 0 for no effect and ±100 for the full control effect; nearly all actives have a fitted effect of over 50% in size
BAZ2B block = qHTS Assay for Inhibitors of BAZ2B; Bromodomain adjacent to zinc finger domain protein 2B (Homo sapiens), Q9UIF8; AID 504333, 2011; Potency, µM (highest dose often 114 µM), without a hit: top-dose activity change, negative = inhibition, most hits filed as inhibitors; 360,000 tested, 4.4% active; AlphaScreen BAZ2B-H3K14Ac peptide displacement; also: % is scaled to controls: 0 for no effect and ±100 for the full control effect; nearly all actives have a fitted effect of over 60% in size
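AlphaScreen luminescence quantifies BAZ2B engagement of H3K14Ac peptide; the protein and biotinylated peptide are both at 50 nM final, buffer PBS pH 7.4 with 0.01% Tween-20, all steps at room temperature.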
* hit, by the source's call; ? = inconclusive; · = no result given; ! = repeats disagree; [ ] = remark or other dose. Calls follow the shape of the dose curve; as a rule, active = well fitted curve in the direction sought with a large enough effect; inconclusive = small, poorly fitted or top-dose-only effect, or another doubt; inactive = no such curve, though single readings can be large; an effect the other way counts as inactive or inconclusive. Potency is read from the fitted curve at half-maximal effect.

SMILES	L3MBTL1 block	HP1b chromo inh	GLS inh	G9a block	JMJD2A Tudor	BAZ2B block
CCOc1ccc(-n2c(C)cc(/C=C3/C(=N)N4C(=NC3=O)SN=C4S(C)(=O)=O)c2C)cc1	·	9.5%	18.9%	28.2µM*	?	56.2µM*
COCCCNCCCCOc1c(Cl)cc(C)cc1Br	-4.2%	?	0.1%	·	2.51µM*	22.4µM*
COc1cc(OC)c(N(C)C(=O)c2cn(C3CCCC3)c(=O)c3c2c2ccccc2n3C)cc1Cl	·	-0.5%	-1.1%	?	?	?
S=C(NN=C(c1ccccc1)c1ccccn1)N(Cc1ccccn1)Cc1ccccn1	·	?	16.0%	·	12.6µM*	·
Cc1cccc(NC2CNC(=O)NC2=O)c1 (stereo unspecified)	·	4.7%	20.2%	·	-18.6%	·
Cc1ccccc1CNC(=O)C(=O)NCC(c1ccco1)S(=O)(=O)c1ccc(F)cc1 (stereo unspecified)	·	23.5%	9.4%	3.5%[59 µM]	-25.0%	-21.6%
CCCn1c(=O)c2sccc2n2c(CCCC(=O)N3CCN(c4cccc(Cl)c4)CC3)nnc12	·	47.0%	-5.3%	5.8%[59 µM]	-27.1%	-19.1%
CC(C)OCCCNC1=C(Cl)C(=O)c2ccccc2C1=O	-45.2%	35.5µM*	3.2%	·	39.8µM*	10µM*
Cc1ccc(OCc2ccc(-c3nc(C#N)c(N4CCC(C)CC4)o3)o2)cc1	·	-21.3%	-12.3%	10µM*	-33.8%	?
Cc1sc(N/N=C/c2ccco2)nc1-c1ccccc1	-3.9%	-19.6%	-1.3%	?	?	?
C=CCN(CC=C)CC(=O)Nc1ccc(S(N)(=O)=O)cc1	4.6%	22.5%	15.9%	0.708µM*	-11.8%	7.8%
C=CCN(CC=C)CCOc1cccc2ccccc12	3.4%	?	3.7%	11.2µM*	20µM*	50.1µM*
COc1cc(CN2CCNC(=O)C2CC(=O)N(C)CCC2CCOCC2)cc(OC)c1 (stereo unspecified)	·	22.1%	40.3%	-2.0%[0.501 µM]	?	-8.0%
CC1CCCC(NCC(O)COC(c2ccc(F)cc2)c2ccc(F)cc2)C1C (stereo unspecified)	11.8%	?	-1.7%	8.91µM*	1µM*	?
Fc1ccc(Nc2nc3nonc3nc2Nc2cccc(C(F)(F)F)c2)cc1	·	-10.0%	5.1%	-41.3%[59 µM]	?	?
COc1ccccc1C(=O)NCc1n[nH]c(=S)n1Cc1ccccc1	0.2%	42.8%	-11.0%	?	35.5µM*	-3.0%
CCN1C(=O)/C(=C2\SC(=S)N(NC(=O)c3ccccc3O)C2=O)c2ccccc21	?	22.4µM*	?	15.8µM*	1.78µM*	25.1µM*
Cc1ccc(C(C)C)cc1OCC(=O)Nc1ccc(N2CCCCC2)cc1	-27.4%	?	-2.0%	15.8µM*	?	28.2µM*
CCOc1ccc(N(CC)S(=O)(=O)N2CCCC(C(=O)NCc3ccccc3OCC)C2)cc1 (stereo unspecified)	·	37.9%	4.4%	-1.5%[59 µM]	-12.8%	-12.4%
CCCN(CCC)CCNC(=O)C1CCN(c2nc3ccc(CC)cc3s2)CC1	·	6.2%	7.8%	-29.9%[59 µM]	-17.4%	-6.6%
COc1ccc(N=C2S/C(=C\c3ccc(OC(C)C(=O)O)c(OC)c3)C(=O)N2CCc2c[nH]c3ccccc23)cc1 (stereo unspecified)	-13.4%	?	2.5%	35.5µM*	39.8µM*	22.4µM*
Cn1cnc([N+](=O)[O-])c1Nc1ccc(O)cc1	-5.9%	12.0%	13.3%	25.1µM*	-14.2%	-16.6%
COc1ccc(C2=NO[C@@H]3C(=O)N(c4ccc(C)cc4C)C(=O)[C@H]23)cc1OC	4.6%	57.0%	17.3%	12.6µM*	?	-2.6%
COc1cc2[nH]c(=S)n(N(C(C)=O)C(C)=O)c(=O)c2cc1OC	·	41.4%	-8.1%	?	-0.7%	-1.5%
COc1ccc(N(CC(=O)Nc2cccc(Cl)c2)S(=O)(=O)c2c(C)[nH]c(=O)[nH]c2=O)cc1	·	33.7%	9.2%	?	-24.2%	-5.9%
SMILES	L3MBTL1 block	HP1b chromo inh	GLS inh	G9a block	JMJD2A Tudor	BAZ2B block
COc1cc2c(=O)c(C(=O)c3ccc(C)c(C)c3)cn(Cc3ccccc3F)c2cc1OC	·	40.7%	-2.1%	-17.7%[59 µM]	-23.6%	3.9%
COc1ccc(C2C(C#N)=C(N)Oc3cc(C)n(Cc4ccco4)c(=O)c32)cc1 (stereo unspecified)	·	24.4%	-2.1%	25.1µM*	-10.7%[57.1 µM]	-4.2%
O=C(NCc1ccc(F)cc1)c1cccc(N2CCCS2(=O)=O)c1	·	27.7%	-4.2%	-2.8%[59 µM]	8.1%	-0.5%
Cc1cc2ccccn2c1C(=O)c1nc(N2CCOCC2)ncc1Cl	-15.6%	-21.5%	-1.6%	70.8µM*	?	?
CNC(=O)C1CCC(Cn2c(=O)c3sccc3n(Cc3ccc(F)cc3)c2=O)CC1 (stereo unspecified)	·	20.5%	1.6%	18.5%[59 µM]	-8.3%	1.4%
Clc1ccc(-c2nnc3sc(Cc4cccs4)nn23)cc1	?	26.4%	6.7%	35.5µM*	-22.4%	6.9%
O=C(CC1SC2=NCCN2C1=O)Nc1ccc(Cl)cc1 (stereo unspecified)	26.2%[11.4 µM]	16.9%	18.8%	-1.9%[59 µM]	-9.2%	-0.1%
S=C(NCCc1ccccc1)N1CCN(Cc2ccccc2)CC1	-8.6%	?	0.7%	?	4.47µM*	56.2µM*
O=S1(=O)C[C@@H]2N=C(N/N=C/c3ccccc3)S[C@@H]2C1	·	2.7%	-6.0%	?	-11.9%	-4.2%
COc1ccccc1NC(c1ccc(Cl)cc1)c1nnc(-c2cccc(F)c2)o1 (stereo unspecified)	·	20.0%	14.7%	-36.1%[59 µM]	-7.5%	-23.7%
O=C(COc1ccc(Cl)cc1[N+](=O)[O-])NC1CCCCC1	-0.4%[11.4 µM]	7.5%	9.7%	-50.5%	-31.5%	?
O=C(CSc1ccc([N+](=O)[O-])cn1)Nc1ccccc1N1CCOCC1	·	15.6%	3.4%	39.8µM*	-27.2%	-25.2%
COc1ccc2[nH]c(=O)c(CN(c3ccccc3OC)S(=O)(=O)c3ccccc3)cc2c1	-4.2%	36.9%	-0.7%	56.2µM*	-21.4%	-32.0%
C#CCOCCOCCOCCNc1nc(N2CCN(C(=O)Cn3cc(CCCN=C(N)N)nn3)CC2)nc(N2CCN(C(=O)[C@H](CCCCN)n3cc(CC(C)O)nn3)CC2)n1 (stereo partly specified)	9.5%	17.4%	1.1%	16.4%[2.33 µM]	-10.6%	4.9%
O=C(O)CCSCC(=O)c1ccc2c(c1)OCCO2	3.1%	73.2%	11.4%	31.6µM*	?	3.3%
CCN1/C(=C2\C(=O)N(C)C(=S)N2C)C=Cc2ccccc21	-12.6%	?	?	10µM*	-35.4%	50.1µM*
Cc1ccc(Nc2nc(N)nc(CN3CCN(Cc4ccc5c(c4)OCO5)CC3)n2)cc1C	-12.6%	-5.1%	2.2%	·	?	39.8µM*
